Reference: PubChem BioAssay AID720514 (Broad Institute, 2013)
Among all 2,100 compounds or so, about 300 (14%) were called active. Not shown: some 2% with an inconclusive outcome.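 How the source made its calls: active means every replicate test run called active, with the signal falling and half-maximal concentration within twice the top valid dose; inconclusive means the replicate test runs disagree in their calls; inactive means every test run inactive, including effects in the opposite direction.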 These entries were drawn from the full list. Entries with a potency or affinity are not part of this list.

Test: inhibitors of PGC1a acetylation in cells, dose response, cell-based, cherry-picked samples (AID 720514);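 further: actives lower the acetylation signal so they count as inhibitors of PGC1a acetylation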
Details: U2OS PGC1a acetylation, AlphaLISA, overnight; series mostly up to 19.5 µM

outcome, inactive:
O=C(NN1c2ccccc2CCc2ccccc21)c1ccccc1Br
CCOCCn1c(CN(Cc2ccccc2)Cc2ccccc2)nc2c1c(=O)n(C)c(=O)n2C
CC(=O)Nc1nonc1-c1nc2ccccc2n1Cc1ccccc1
O=C(COCc1cc(-c2ccc3c(c2)OCO3)on1)Nc1cccnc1
CCOC(=O)CNS(=O)(=O)c1cc(-c2nnc(Nc3ccc4c(c3)OCO4)c3ccccc23)ccc1C
O=C(COc1ccc([N+](=O)[O-])cc1)Nc1ccc(C(=O)NCc2cccnc2)cc1
CCOC(=O)C(NC(=O)c1ccccc1OCC)(Nc1ncccn1)C(F)(F)F (centres undefined)
Cc1c(C(=O)OCC(=O)c2c(N)n(CC(C)C)c(=O)n(C)c2=O)oc2ccccc12
Cc1ccc(S(=O)(=O)N2CCN(S(=O)(=O)c3ccc(C)cc3)C2c2ccccc2)cc1
COc1ccc(C2N(S(=O)(=O)c3ccccc3)CCN2S(=O)(=O)c2ccc(C)cc2)cc1 (centres undefined)
O=C(NCc1cccs1)c1ccc(Cl)c(S(=O)(=O)N2CCCC2)c1
COc1ccc(C(CNC(=O)c2cccc(N(C)C)c2)N2CCCC2)cc1 (centres undefined)
C[C@@H]1CN([C@H](C)CO)C(=O)c2c(c3ccccc3n2C)-c2ccccc2CO[C@@H]1CN(C)C(=O)[C@H](C)c1ccccc1
COc1cc(CNC(=O)c2cc(-c3cc(C)cc(F)c3)n[nH]2)cc(OC)c1
Cc1ccc(NC(=O)c2c(C(F)(F)F)nn(C)c2SCc2ccc(Cl)cc2)cc1C
CC(=O)Nc1cc(C(=O)OCc2cccc([N+](=O)[O-])c2)ccc1C
O=C(Nc1c(F)cccc1F)c1ccc(-n2cncn2)nc1
CC(C)(C)c1ccc(C(=O)Nc2ccc(C(=O)NCc3cccnc3)cc2)cc1
Cc1ccc(C(=O)c2c[nH]c(C(=O)NCc3cccnc3)c2)cc1
CCO[C@H]1OC(C(=O)N2CCCCCCC2)=C[C@@H](C2CCCCC2)[C@@H]1CCCO
Cc1cc(=O)oc2cc(OCC(=O)OCC(=O)Nc3ccccc3F)ccc12
C[C@@H]1CN([C@H](C)CO)C(=O)c2c(c3ccccc3n2C)-c2ccccc2CO[C@@H]1CN(C)C(=O)c1ccccc1
C[C@@H]1CN([C@@H](C)CO)C(=O)c2c(c3ccccc3n2C)-c2ccccc2CO[C@@H]1CN(C)C(=O)c1ccccc1
CC(C)c1ccc(NC(=O)c2ccc3c(c2)CCN3S(C)(=O)=O)cc1
COc1ccc(-c2cnc3c(c2)C(=O)N([C@H](C)CO)C[C@@H](C)[C@H](CN(C)C(=O)C2CCC2)O3)cc1
COc1ccc(NC(=O)N(C)C[C@H]2OCc3ccccc3-c3c(n(C)c4ccccc34)C(=O)N([C@@H](C)CO)C[C@H]2C)c(OC)c1
COc1ccc(C#Cc2cnc3c(c2)C(=O)N([C@H](C)CO)C[C@H](C)[C@H](CN(C)S(=O)(=O)c2cccc(F)c2)O3)cc1OC
COc1ccc(C#Cc2cnc3c(c2)C(=O)N([C@H](C)CO)C[C@H](C)[C@H](CN(C)S(=O)(=O)c2cccs2)O3)cc1OC
O=C(Nc1ccc(-c2noc(-c3cccs3)n2)cc1)c1cccnc1
CCOC(=S)SCC(=O)Nc1nc(C)c(C)s1
CC(=O)n1cc([C@@H]2C=C(C(=O)Nc3ccccc3)O[C@H](OCc3ccc(CO)cc3)C2)c2ccccc21
Cc1cc(C(=O)NNS(=O)(=O)c2ccccc2C(F)(F)F)nn1C(C)(C)C
C[C@@H]1CN([C@@H](C)CO)C(=O)c2c(c3ccccc3n2C)-c2ccccc2CO[C@@H]1CN(C)C(=O)Nc1ccccc1C(F)(F)F
COc1cccc(S(=O)(=O)N(C)C[C@@H]2Oc3cc(C4=CCCC4)ccc3S(=O)(=O)N([C@H](C)CO)C[C@@H]2C)c1
O=C(NC(Nc1cc(C(F)(F)F)ccc1Cl)C(=O)c1ccccc1)c1ccccc1 (centres undefined)
CCN(CC)CCNC(=O)c1ccc2c(c1NCCO)C(=O)c1ccccc1C2=O
CCCCn1c(CN(Cc2ccccc2)Cc2ccccc2)nc2c1c(=O)n(C)c(=O)n2C
CN1Cc2c(N3CCOCC3)nc3sc(C(=O)c4ccc(Br)cc4)c(N)c3c2CC1(C)C
O=C(c1ccccc1)C(O)(Cc1ccccc1)c1ccccc1 (centres undefined)
COc1ccc(S(=O)(=O)N2CCOCC2)cc1NC(=O)CCNC(=O)c1ccc([N+](=O)[O-])cc1
CC1CCN(S(=O)(=O)c2ccc(NC(=O)c3ccccc3F)cc2)CC1
CCOC(=O)C1=CC[C@@H](c2ccc(OC)cc2)N(S(=O)(=O)c2ccc(C)cc2)[C@H]1CC
CN(C(=O)C1CC1)C1CCS(=O)(=O)C1 (centres undefined)
CCOc1ccccc1NC(=O)CSc1cn[nH]n1
O=S1(=O)CCOC[C@H](CC2CCCCC2)N1Cc1ccc(F)cc1
COc1ccc([C@H]2/C=C\CN(S(=O)(=O)/C=C/c3ccccc3)[C@@H](C)C(=O)N2Cc2ccc(F)cc2)cc1
Cc1ccc(CN(CC(O)COc2cccc3[nH]cc(C)c23)C(C)(C)C)cc1 (centres undefined)
C#CCN1[C@H](/C=C/C2CC2)[C@H](Cc2ccccc2)OC(=O)[C@@H]1[C@@H]1N[C@@H](C(=O)OC)C(C)(C)S1
COc1ccc(S(=O)(=O)N2CCOCC2)cc1NC(=O)CCNC(=O)c1ccc(Cl)cc1
CCCN(CCC)CCNC(=O)c1cc2c(=O)n(CC)c3ccccc3c2s1
C[C@H]1CN([C@@H](C)CO)C(=O)c2cc(/C=C/c3ccccc3)cnc2O[C@H]1CN(C)C(=O)CN(C)C
Cc1ccccc1-c1ccc2c(c1)O[C@H](CN(C)Cc1ccncc1)[C@@H](C)CN([C@@H](C)CO)S2(=O)=O
CC(C)C#Cc1cnc2c(c1)C(=O)N([C@@H](C)CO)C[C@@H](C)[C@@H](CN(C)C(=O)c1ccccn1)O2
COc1ccc(S(=O)(=O)N(C)C[C@H]2Oc3cc(C4=CCCC4)ccc3S(=O)(=O)N([C@H](C)CO)C[C@@H]2C)cc1
C[C@H](CO)N1C[C@H](C)[C@H](CN(C)Cc2ccc(C(=O)O)cc2)Oc2ncc(-c3ccccc3)cc2C1=O
C[C@@H]1CN([C@@H](C)CO)C(=O)c2cc(C#CC3CCCC3)cnc2O[C@H]1CN(C)C(=O)Nc1ccccc1
COc1ccc(C)cc1NS(=O)(=O)c1ccc(NC(=O)CN(c2cc([N+](=O)[O-])ccc2C)S(C)(=O)=O)cc1
CCOC(=O)CCc1c(C)c2ccc(O)cc2oc1=O
OCc1ccc2c(c1)c(-c1ccc3c(c1)OCCO3)c(-c1ccccc1)n2-c1ccccc1
CCCCCOC(=O)Cc1c(O)c2ccccc2n(C)c1=O
CC(OC(=O)C1CCCC1)C(=O)Nc1ccc(C(N)=O)cc1 (centres undefined)
CCCCN(CC)CCCNC(=O)c1cc2c(=O)n(CC)c3ccccc3c2s1
C[C@@H]1CN([C@@H](C)CO)C(=O)CCCn2nncc2CO[C@H]1CN(C)CC1CCCCC1
C[C@H](CO)N1C[C@H](C)[C@@H](CN(C)Cc2ccc3c(c2)OCO3)Oc2cc(Br)ccc2S1(=O)=O
CC(C)CC#Cc1ccc2c(c1)O[C@H](CN(C)Cc1ccccc1)[C@H](C)CN([C@@H](C)CO)S2(=O)=O
C[C@@H]1CN([C@@H](C)CO)C(=O)c2cc(/C=C/c3ccccc3)cnc2O[C@@H]1CN(C)Cc1cccnc1
COc1ccccc1/C=C1\SC(=S)N(CCC(=O)NCCCn2ccnc2)C1=O
COc1cccc(NC(=O)N(C)C[C@H]2OCc3ccccc3-c3c(n(C)c4ccccc34)C(=O)N([C@@H](C)CO)C[C@@H]2C)c1
C[C@@H]1CN([C@@H](C)CO)C(=O)c2c(c3ccccc3n2C)-c2ccccc2CO[C@@H]1CN(C)C(=O)c1cc(Cl)cc(Cl)c1
C[C@H](CO)N1C[C@H](C)[C@@H](CN(C)CC2CCCCC2)Oc2c(NC(=O)c3nc4ccccc4s3)cccc2C1=O
C[C@H](CO)N1C[C@H](C)[C@H](CN(C)Cc2ccc(C(=O)Nc3ccccc3N)cc2)Oc2c(NC(=O)c3ccncc3)cccc2C1=O
C[C@H]1CN([C@@H](C)CO)S(=O)(=O)c2ccc(C#CCN(C)C)cc2O[C@@H]1CN(C)Cc1ccc2c(c1)OCO2
Nc1c(C(=O)c2ccccc2)sc2nsc(SCCN3CCCC3)c12
COc1ccc(S(=O)(=O)Nc2ccc3c(c2)C(=O)N([C@H](C)CO)C[C@H](C)[C@H](CN(C)S(=O)(=O)c2cn(C)cn2)OCCCC[C@@H](C)O3)cc1
COC(=O)C(Nc1ccccc1Cl)(c1cc(C)c(O)c(C)c1)C(F)(F)F (centres undefined)
CC(C)(C)c1ccc(C(=O)c2c[nH]c(C(=O)NCc3cccnc3)c2)cc1
CCN(CC)CCCn1c(=S)[nH]c2cc(Cl)ccc2c1=O
N#Cc1ccc(C(=O)CSc2nnc(-c3ccc(C(F)(F)F)cn3)s2)cc1
O=C(CSc1nc2ccccc2c(=O)n1CC1CCCO1)N1CCN(c2ccccc2)CC1 (centres undefined)
Cn1cc(-c2ccc(C(=O)NCc3cccc(Cl)c3)c3occc23)cn1
Cc1ccc2[nH]cc(C(=O)CN3CCN(c4ccccc4F)CC3)c2c1
O=C(Nc1ccc(OCC(=O)N2CCC(Cc3ccccc3)CC2)cc1)c1ccco1
COc1ccc(NC(=O)N2CCN(c3ccc([N+](=O)[O-])cc3)CC2)cc1
COc1ccc(C2C(C(=O)Nc3ccccc3)=C(C)Nc3nc(CCCO)nn32)cc1 (centres undefined)
